Screening data: PubChem, several laboratories
FXIa mix inh = FXIa protease inhibitors in compound pools, primary screen, biochemical, 10-compound mixtures. hit rate 0.19% among 62,000. purified FXIa, fluorogenic substrate, pooled mixtures. inhibition, % at 5 µM. AID 680, 2007;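 also: each value is inhibition by a whole ten-compound pool holding the compound; 0% = enzyme with no mixture and 100% = wells lacking enzyme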
M1 agonist = M1 muscarinic receptor agonists, primary screen, CHO-M1 cells, Fluo-4 calcium, agonist mode; hit rate 3% among 64,000; Muscarinic acetylcholine receptor M1; B-score at 10 µM; AID 626, 2007; Fluo-4 calcium fluorescence; active compounds read high;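 active = fluorescence rise, raw or as B-score row- and column-corrected plate score, outside the 99.7% band of its plate's samples, either direction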
D1 mod = D1 CRE-luciferase signal change, two-sided – cell-based, HEK293 D1, dopamine EC30, D1 allosteric modulator project, primary screen. D(1A) dopamine receptor (Homo sapiens), P21728. hit rate 5.9% among 58,000. dopamine EC30 potentiation; actives deviate in either direction. AID 641, 2007. B-score at 10 µM;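 active = luminescence count or its row- and column-corrected plate score outside the 99.7% band of the plate's sample wells, on either side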
M1 antagonist = antagonists of rat M1 muscarinic receptor. hit rate 3.4% among 64,000. B-score at 10 µM. CHO-M1 cells, Fluo-4 calcium, ACh EC80 antagonist mode; active compounds read low;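 active = calcium fluorescence response, raw or row-and-column corrected B-score, differing from the plate sample mean either way at a set confidence level, mostly lower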
Target sequence (P08482 whole entry, looked up): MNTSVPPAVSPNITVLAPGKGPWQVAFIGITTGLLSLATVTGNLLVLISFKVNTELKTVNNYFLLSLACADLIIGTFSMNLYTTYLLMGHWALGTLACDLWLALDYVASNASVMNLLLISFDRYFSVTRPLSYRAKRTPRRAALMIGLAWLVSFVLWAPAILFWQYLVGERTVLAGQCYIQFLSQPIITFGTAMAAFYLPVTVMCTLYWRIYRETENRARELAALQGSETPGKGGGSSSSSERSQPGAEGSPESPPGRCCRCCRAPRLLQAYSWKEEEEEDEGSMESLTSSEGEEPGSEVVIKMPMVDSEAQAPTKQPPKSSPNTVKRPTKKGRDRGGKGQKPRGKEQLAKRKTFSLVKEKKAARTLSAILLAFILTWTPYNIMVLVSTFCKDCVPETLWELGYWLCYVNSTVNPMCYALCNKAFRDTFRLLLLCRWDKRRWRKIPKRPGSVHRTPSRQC
FXIIa mix inh = human factor XIIa inhibitors, primary screen, biochemical, pooled compound mixtures, fluorogenic substrate | inhibition, % at 5 µM | hit rate 0.2% among 62,000 | purified FXIIa | Coagulation factor XII (Homo sapiens), P00748;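 also: 0% = enzyme without compound and 100% = no enzyme blank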
DAT uptake mod = changed hDAT dopamine uptake under cocaine IC80, either direction, primary screen, cocaine antagonist project, cell-based, LLC-PK1 hDAT, [14C]-dopamine uptake, MLSMR | hit rate 1.3% among 110,000 | B-score at 10 µM | LLC-PK1 hDAT cells, [14C]-dopamine uptake with cocaine IC80; actives deviate in either direction;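 active = Z score or B-score, a plate-position-corrected score, falls beyond the plate's 99.7% confidence bounds, in either direction; inactive = both scores lie inside the 99.7% bounds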;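 also: scored against the spread of the other compound wells on the same plate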
D1 mod confirm = D1 receptor positive allosteric modulators, retest, confirmation, cell-based, HEK293 D1, CRE-luciferase, duplicate; shares compounds with D1 mod; dopamine EC30 potentiation; active compounds read high; luminescence at 10 µM; hit rate 88% among 2,200;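 active = luminescence in either of two replicates above the same-plate mean plus 3 SD of the low-dose dopamine control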
D1 ag no DA = D1 receptor agonism without dopamine, confirmation, mechanism study for D1 allosteric modulator project, cell-based, HEK293 D1, CRE-luciferase, secondary assay 1; luminescence, no dopamine; active compounds read high; shares compounds with D1 mod; hit rate 0.8% among 1,900; AID 646, 2007; luminescence at 10 µM; in the data active = luminescence above about 3900
Isoprot counter = counter-screen for D1 modulators: isoproterenol response in HEK293 cells; shares compounds with D1 mod; calls only at 10 µM; hit rate 63% among 2,200; HEK293 D1 CRE-luciferase, isoproterenol EC30 counter-screen;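 active = luminescence in either replicate above plate mean of wells with a partly effective reference agonist dose plus 3 SD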;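 also: isoproterenol raises cAMP through native beta-adrenoceptor Gs so signal bypasses D1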
* marks the source's active call; other numbers are inactive results. A selection: hits, their analogues and other compounds. The true share with any hit is near 7.4%. Rule as the data show it, unless noted: active = inhibition above about 20% (passing the limit was not always enough); inactive = the rest.

For Clc1ccccc1Cn1nnc2c(NCC3CC3)ncnc21 the results were FXIa mix inh -4, M1 agonist -0.3, D1 mod 2.8*, M1 antagonist -0.32, FXIIa mix inh 3, DAT uptake mod -0.28, D1 mod confirm 6104*, D1 ag no DA 1744 and Isoprot counter active.
CCC1(C)Cc2c(sc3c2c(=O)n(C)c2nnc(SCc4ccccc4)n32)CO1 (configuration not stated) was read as M1 agonist -0.003, M1 antagonist 0.15 and DAT uptake mod -0.63.
COc1ccc(N2CCN(C(=O)c3ccc(CS(=O)(=O)c4ccc(OC)cc4)o3)CC2)cc1 was read as FXIa mix inh -1, M1 agonist 0.25, D1 mod 0.16, M1 antagonist -1.4, FXIIa mix inh -2 and DAT uptake mod 0.9.
CC(C)(C)C1=Nn2c(nnc2-c2ccccc2F)SC1 was read as FXIa mix inh 4, M1 agonist -0.53, D1 mod 21*, M1 antagonist 0.31, FXIIa mix inh -2, DAT uptake mod 0.0048, D1 mod confirm 20880* and Isoprot counter active.
Screening CCC(Sc1nc2n[nH]c(C)c2c(=N)n1-c1cc(Cl)ccc1C)C(=O)N1CCOCC1 (configuration not stated) returned FXIa mix inh -1, M1 agonist -0.028, D1 mod 6.4*, M1 antagonist 0.26, FXIIa mix inh 7, DAT uptake mod 0.35, D1 mod confirm 12280*, D1 ag no DA 1844 and Isoprot counter active.
CN1Cc2cc(C(=O)c3cc(Cl)cc(CSc4ncccn4)c3O)cnc2NC1=O was read as FXIa mix inh 4, M1 agonist -0.95, D1 mod 4.5*, M1 antagonist -0.75, FXIIa mix inh 17, DAT uptake mod -0.74, D1 mod confirm 8560* and Isoprot counter active.
Screening Cc1ccc(-c2csc(N(CCCN3CCOCC3)C(=O)c3ccco3)n2)cc1 returned FXIa mix inh 8, M1 agonist 2.3, D1 mod -0.12, M1 antagonist 0.42, FXIIa mix inh -18 and DAT uptake mod -0.28.
For O=S(=O)(Nc1nc2ccccc2nc1NCc1ccco1)c1cccs1 the results were FXIa mix inh 7, M1 agonist 0.22, D1 mod 8.4*, M1 antagonist 0.36, FXIIa mix inh -17, DAT uptake mod -0.85, D1 mod confirm 15532*, D1 ag no DA 1652 and Isoprot counter active.
`CCc1nc2ccccc2c(C(=O)OCC(=O)NCc2ccco2)c1C` gave FXIa mix inh -4, M1 agonist 0.16, D1 mod 4.4*, M1 antagonist -0.21, FXIIa mix inh 7, DAT uptake mod 0.27, D1 mod confirm 8196*, D1 ag no DA 1524 and Isoprot counter inactive.
`O=C(c1ccc2c(c1)OCO2)N1CCc2ccccc2C1` gave FXIa mix inh 1, M1 agonist 0.13, D1 mod 22*, M1 antagonist 0.4, FXIIa mix inh 7, DAT uptake mod 0.86, D1 mod confirm 18384*, D1 ag no DA 1548 and Isoprot counter active.
Screening CC1CC(C(F)(F)F)n2ncnc2N1 (configuration not stated) returned M1 agonist -2.3, M1 antagonist 0.026 and DAT uptake mod -0.0063.
For COc1ccc(C2=Nn3c(nnc3-c3ccccc3OC)SC2)cc1OC the results were FXIa mix inh 6, M1 agonist 0.0086, D1 mod 41*, M1 antagonist -0.35, FXIIa mix inh 7, DAT uptake mod 0.21, D1 mod confirm 31124* and Isoprot counter active.
